Screening results as filed in PubChem.
FLuc modulator = qHTS profiling assay for firefly luciferase inhibitor/activator using purifed enzyme and Km concentrations of substrates (counterscreen for miR-21 project) | Potency, µM (titrated, usually from 57.5 µM), hits mostly inhibitors | 360,000 tested, 6.9% active | Luciferin 4-monooxygenase (Photinus pyralis), P08659 | AID 588342, 2011 | purified FLuc, Km substrates, luminescence inhibition; note: nearly all actives have a fitted effect of over 55% in size
Target sequence (P08659 whole entry, looked up): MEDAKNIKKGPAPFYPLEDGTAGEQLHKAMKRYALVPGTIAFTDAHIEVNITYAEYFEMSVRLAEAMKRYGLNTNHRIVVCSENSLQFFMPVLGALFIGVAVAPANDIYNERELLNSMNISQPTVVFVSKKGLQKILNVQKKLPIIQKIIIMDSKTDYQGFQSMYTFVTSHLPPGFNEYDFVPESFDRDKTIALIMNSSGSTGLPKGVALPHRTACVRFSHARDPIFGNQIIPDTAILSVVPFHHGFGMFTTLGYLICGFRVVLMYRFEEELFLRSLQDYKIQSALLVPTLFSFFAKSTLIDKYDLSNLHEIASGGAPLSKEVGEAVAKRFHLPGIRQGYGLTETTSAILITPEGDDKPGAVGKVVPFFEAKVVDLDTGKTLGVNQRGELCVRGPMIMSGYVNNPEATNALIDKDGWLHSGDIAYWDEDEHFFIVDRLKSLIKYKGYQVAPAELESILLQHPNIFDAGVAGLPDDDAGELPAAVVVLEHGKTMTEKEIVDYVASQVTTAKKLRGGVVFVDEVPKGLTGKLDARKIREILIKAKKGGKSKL
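Biochemical qHTS of compounds, final roughly 60 µM downward over six points, against 10 nM purified firefly luciferase using Km concentrations of substrates (10 uM D-luciferin, 10 uM ATP) in Tris acetate pH 7.5 buffer; luminescence output.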
Rab9 promoter act = qHTS Assay for Rab9 Promoter Activators; Huh7 Rab9 promoter-luciferase reporter, luminescence, 24 h; Potency, µM (top dose mostly 9.22 µM), usual class: activators; 320,000 tested, 2.8% active; AID 485297, 2010; note: nearly all actives have a fitted effect of over 60% in size
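Measured in stably transfected Huh7 cells bearing a Rab9 promoter–luciferase construct: 24 h compound treatment at 37 °C, followed by luminescence detection.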
NPC1 promoter act = qHTS Assay for NPC1 Promoter Activators; Huh7 NPC1 promoter luciferase reporter, 24 h; Potency, µM (doses to about 9.22 µM), hits mostly activators; 320,000 tested, 2.4% active; note: nearly all actives have a fitted effect of over 60% in size
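In 1536-well qHTS, Huh7 cells harboring an NPC1 promoter–luciferase construct received compound for 24 h; activation was quantified by luminescence following luciferase reagent addition.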
SMN2 splice enh = qHTS Assay for Enhancers of SMN2 Splice Variant Expression. 210,000 tested, 2.8% active. AID 1458, 2008. HEK293 SMN2-luciferase splicing reporter, luminescence, 30-36 h. Potency, µM (series often up to 46.1 µM), usual class: activators; note: nearly all actives have a fitted effect of over 55% in size
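HEK293 cells carry an SMN2 […]–luciferase reporter in which exon 7 inclusion puts luciferase in frame. Cells were plated 10-12 h before compound addition, then incubated 30-36 h at 37C. ONE-Glo luminescence was read; sodium butyrate at 4.5 mM final served as control.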
ELG1 genotox = qHTS screen for small molecules that induce genotoxicity in human embryonic kidney (HEK293T) cells expressing luciferase-tagged ELG1. 330,000 tested, 1.3% active. AID 504466, 2011. HEK293T ELG1-luciferase reporter, luminescence, 16 h. Potency, µM (series often up to 46 µM), usual class: activators; note: nearly all actives have a fitted effect of over 60% in size
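Genotoxic stress is detected as increased luminescence from luciferase-tagged ELG1 in HEK293T cells, measured with ONE-Glo after a 16 hr treatment at 37 °C.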
A number is an active result; 0 = inactive; ? = inconclusive; - = no result shown; [ ] = dose if it differs, or a comment. Rows were chosen to be rich in hits. Some 7.4% of all compounds tested hit in one or more screens of this group. Calls come from the whole dose curve; as a rule, active = well fitted curve in the direction sought with a large enough effect; inconclusive = small, poorly fitted or top-dose-only effect, or another doubt; inactive = no such curve, though single readings can be large; an effect the other way counts as inactive or inconclusive.

SMILES	FLuc modulator	Rab9 promoter act	NPC1 promoter act	SMN2 splice enh	ELG1 genotox
CCc1ccc(C(=O)CSc2nnc(C3CC3)n2C2CC2)cc1	-	0	0	-	0
COc1ccc(OC)c(Nc2ccc(Nc3cc(OC)ccc3OC)nn2)c1	0	0	0	0	0
Cc1ccccc1CCN1CCCC(CN(C)C(=O)C(=O)c2ccco2)C1 (centres undefined)	0	0	0	-	0
Fc1ccc(/C=N/Nc2nc3ccccc3[nH]2)cc1F	12µM	0	?	0	0
COc1ccc2nc(NC(=O)CCc3ccc(OC)c(OC)c3)sc2c1	0	0	0	0	0
Cc1nc2oc3ccc(F)cc3c(=O)c2cc1C(=O)NC(C)(C)C	?	0	0	?	?
Cc1ccc(Nc2nc(CSc3nnc(-c4ccccc4C)n3C)cs2)cc1	1.9µM	?	?	-	0
O=C(N/N=C/c1ccc([N+](=O)[O-])o1)c1cc(-c2cccc(Br)c2)nc2ccccc12	4.8µM	0	0	0	0
Cc1ccc(C(C)NC(=O)c2ccncc2)c(C)c1 (centres undefined)	0	0	0	-	0
O=C(CSc1nnc(-c2ccc(O)cc2)o1)N1CCOCC1	?	?	0	0	0
Cc1ccccc1N1CCN(c2ccc(NC(=O)C3CCCCC3C(=O)O)cc2)CC1 (centres undefined)	11µM	0	0	0	0
CCOc1ccc(C(=O)Nc2cccc(-c3ccc(N4CCOCC4)nn3)c2)cc1OCC	1.2µM	4µM	?	-	0
CCCc1cc(=O)[nH]c2nnc(SCC(=O)Nc3ccc(C(C)=O)cc3)n12	0	0	0	-	0
CCc1sc(C(=O)Nc2ncccc2O)cc1C	6µM	2.2µM	1.6µM	-	?
Cc1cc(=O)oc2cc(NC(=S)NNC(=O)c3c(Cl)cnn3C)ccc12	1.5µM	0.89µM	0.45µM	-	?
COCCNC(=O)c1ccc2c(Cl)c3c(nc2c1)CCC3	8.5µM	3.5µM	?	-	?
Nc1nnc(/C=C/c2ccccc2)s1	24µM	?	?	-	?
O=C(CSc1cccc[n+]1[O-])Nc1cc2c(cc1Cl)C(=O)c1ccccc1C2=O	11µM	?	?	11µM	0
Cc1ccc(/C=N/Nc2ccc(F)cc2F)s1	13µM	?	1.6µM	-	?
Cc1ccc(C)c(CN2CCC(n3nccc3NC(=O)CCCc3ccccc3)CC2)c1	0	0	0	-	0
Cc1cc(C(=O)Cn2nc(C(=O)O)c3ccccc3c2=O)c(C)n1CC(F)(F)F	3µM	?	0	0	0
COc1ccc(C(=O)c2ccc(CC#N)s2)cc1	12µM	?	?	12.6µM	?
Cc1ccccc1C(=O)NCCOc1ccccc1Cl	8.5µM	0.56µM	0.63µM	-	5.8µM
COc1ccc(-n2ncc3c(NC(C)(C)CO)ncnc32)cc1	4.8µM	-	-	-	-
CCOc1ccc(NC(=O)c2ccncc2)cc1	?	0	0	0	?
SMILES	FLuc modulator	Rab9 promoter act	NPC1 promoter act	SMN2 splice enh	ELG1 genotox
CCCOC1(C(F)(F)F)NC(=O)N(c2ccc(Cl)cc2)C1=O (centres undefined)	0	-	-	0	-
O=C(CN1C(=O)c2cccnc2Oc2ccc(Cl)cc21)NCCCN1CCCCC1	0	-	-	-	-
C=CCN1CCc2c(cc(O)c(O)c2Cl)C(c2cccc(C)c2)C1 (centres undefined)	-	-	-	0	-
CCOc1ccc(-c2cc(CCCC(=O)NCCc3ccccc3)no2)cc1	?	0	0	0	?
COc1cc(OC)cc(-c2nc3nc(C)c(CCC(=O)Nc4ccc(C)c(C)c4)c(C)n3n2)c1	0	-	-	0	-
N/C(=N\OC(=O)CCC1CCCCC1)c1cccc([N+](=O)[O-])c1	11µM	0	0	0	0
COc1ccccc1C(=O)NNC(=S)NC(=O)c1sc2ccccc2c1Cl	0	0	0	0[1.84 µM]	0
O=C(CCC(=O)Nc1ccccc1)N/N=C/c1ccncc1	12µM	0	0	0	0
COc1ccccc1OCC(=O)N/N=C1/C=C(C)CC1	0	0	0	0	0
Cc1nc2cc(NCc3ccc(Cl)cc3)ccc2n1C	2.1µM	0.45µM	0.45µM	-	2.6µM
Brc1ccccc1/C=N/Nc1ccc2ccccc2n1	2.13µM	4.47µM	3.55µM	7.94µM	?
O=C(CSc1nnc(-c2ccco2)n1Cc1ccccc1)c1ccccc1	12µM	1.4µM	4.5µM	0	?
C/C(=N\NC(=O)c1ccc(CSc2nncn2C)cc1)c1cccs1	24µM	3.5µM	?	13µM	?
Cc1cc(C(=O)COC(=O)c2cc(O)c3ccccc3c2O)c(C)n1CC1CCCO1 (centres undefined)	19µM	0	0	0	0
